The values below come from the supplement of paper PMC8728848.

What all share (test): glycan array binding signal (z-score within array); higher = stronger binding
Experiment [1] concerns Gal6S(b1-4)Glc. The conditions noted are these: glycan notation: IUPAC condensed, linker removed. The method, boiled down: (§1)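 The binding signal is a Z-score computed within each array. Data were drawn from 3228 arrays in the Consortium for Functional Glycomics database, restricted to those with a known protein sequence. Scores were averaged over arrays of the same protein sequence at different concentrations or buffers, and over linkers, and negative values can be taken as non-binding.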

Experiment [2] deals with GlcNAc(a1-3)Gal(b1-4)GlcNAc. The conditions noted are these: glycan notation: IUPAC condensed, linker removed. The method, boiled down: as §1
Experiment [3] deals with GalNAc(a1-3)GalNAc. To be noted: glycan notation: IUPAC condensed, linker removed. The method, boiled down:
as §1

Experiment [4] deals with Glc(a1-4)Glc. To be noted: glycan notation: IUPAC condensed, linker removed. The method, boiled down: as §1
Experiment [5] concerns Glc(b1-6)Glc. To be noted: glycan notation: IUPAC condensed, linker removed. The method, boiled down:
as §1

Experiment [6] has as its system Glc(a1-4)Glc(a1-4)Glc(a1-4)Glc. The conditions noted are these: glycan notation: IUPAC condensed, linker removed. The method, boiled down: as §1
The test system of experiment [7] is Glc(a1-6)Glc(a1-6)Glc(a1-6)Glc. The conditions noted are these: glycan notation: IUPAC condensed, linker removed. The method, boiled down:
as §1

Experiment [8] relates to Glc(a1-6)Glc(a1-6)Glc. The conditions noted are these: glycan notation: IUPAC condensed, linker removed. The method, boiled down: as §1
Experiment [9] relates to GlcNAc(a1-4)Gal(b1-4)GlcNAc(b1-3)Gal(b1-4)GlcNAc(b1-3)Gal(b1-4)GlcNAc. To be noted: glycan notation: IUPAC condensed, linker removed. The method, boiled down:
as §1

For experiment [10], the system named is GalNAc(b1-6)GalNAc. The conditions noted are these: glycan notation: IUPAC condensed, linker removed; mutation: R125K. The method, boiled down:
as §1

For experiment [11], the system named is GlcNAc(a1-4)Gal(b1-4)GlcNAc(b1-3)Gal(b1-4)Glc. To be noted: glycan notation: IUPAC condensed, linker removed. The method, boiled down:
as §1

In experiment [12] the test system is GalNAc(b1-3)Gal(a1-4)Gal(b1-4)GlcNAc. The conditions noted are these: glycan notation: IUPAC condensed, linker removed. The method, boiled down:
as §1

Experiment [13] deals with GalNAc(b1-3)GalNAc. The conditions noted are these: glycan notation: IUPAC condensed, linker removed. The method, boiled down: as §1
The test system of experiment [14] is GlcNAc(a1-4)Gal(b1-4)GlcNAc(b1-3)Gal(b1-4)GlcNAc. To be noted: glycan notation: IUPAC condensed, linker removed. The method, boiled down: as §1
In experiment [15] the test system is GalNAc(b1-4)GlcNAc(b1-2)Man(a1-3)[GalNAc(b1-4)GlcNAc(b1-2)Man(a1-6)]Man(b1-4)GlcNAc(b1-4)GlcNAc. The conditions noted are these: glycan notation: IUPAC condensed, linker removed. The method, boiled down:
as §1

The subject of experiment [16] is GlcNAc(a1-4)Gal(b1-4)GlcNAc(b1-3)Gal(b1-4)[Fuc(a1-3)]GlcNAc(b1-3)Gal(b1-4)[Fuc(a1-3)]GlcNAc. The conditions noted are these: glycan notation: IUPAC condensed, linker removed. The method, boiled down: as §1
Experiment [17] concerns GalNAc(a1-3)Gal. The conditions noted are these: glycan notation: IUPAC condensed, linker removed. The method, boiled down:
as §1

The test system of experiment [18] is Glc(b1-4)Glc. The conditions noted are these: glycan notation: IUPAC condensed, linker removed. The method, boiled down: as §1
The test system of experiment [19] is GlcA(b1-3)Gal. The conditions noted are these: glycan notation: IUPAC condensed, linker removed. The method, boiled down:
as §1

For experiment [20], the system named is GlcA(b1-3)GlcNAc. To be noted: glycan notation: IUPAC condensed, linker removed. The method, boiled down: as §1

Shown is part of a subset that was picked to be rich in the strongest signals.

Sequence of PILRb (Mus musculus), Q2YSF2 (Q2YSF2 entry or part of it): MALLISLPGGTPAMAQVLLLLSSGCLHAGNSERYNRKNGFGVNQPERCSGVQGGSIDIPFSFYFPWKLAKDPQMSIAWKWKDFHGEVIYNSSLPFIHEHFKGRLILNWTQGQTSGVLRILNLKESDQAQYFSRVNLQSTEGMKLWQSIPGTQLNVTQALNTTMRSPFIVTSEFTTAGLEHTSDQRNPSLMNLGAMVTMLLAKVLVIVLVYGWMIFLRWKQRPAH
Sequence of CHI3L1 (Homo sapiens), P36222 (P36222 whole entry): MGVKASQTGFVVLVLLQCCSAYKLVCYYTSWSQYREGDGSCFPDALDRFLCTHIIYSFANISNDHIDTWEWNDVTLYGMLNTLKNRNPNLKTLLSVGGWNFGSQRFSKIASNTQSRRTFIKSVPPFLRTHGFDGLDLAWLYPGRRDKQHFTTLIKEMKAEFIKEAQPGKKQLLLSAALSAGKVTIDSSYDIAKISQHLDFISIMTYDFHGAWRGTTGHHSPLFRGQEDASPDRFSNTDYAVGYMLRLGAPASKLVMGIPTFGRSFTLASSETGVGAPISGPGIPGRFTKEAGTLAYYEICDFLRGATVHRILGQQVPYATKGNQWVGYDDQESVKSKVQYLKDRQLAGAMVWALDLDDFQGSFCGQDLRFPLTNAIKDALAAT
Sequence of wLAT-1A (Homo sapiens), Q01650 (Q01650 whole entry): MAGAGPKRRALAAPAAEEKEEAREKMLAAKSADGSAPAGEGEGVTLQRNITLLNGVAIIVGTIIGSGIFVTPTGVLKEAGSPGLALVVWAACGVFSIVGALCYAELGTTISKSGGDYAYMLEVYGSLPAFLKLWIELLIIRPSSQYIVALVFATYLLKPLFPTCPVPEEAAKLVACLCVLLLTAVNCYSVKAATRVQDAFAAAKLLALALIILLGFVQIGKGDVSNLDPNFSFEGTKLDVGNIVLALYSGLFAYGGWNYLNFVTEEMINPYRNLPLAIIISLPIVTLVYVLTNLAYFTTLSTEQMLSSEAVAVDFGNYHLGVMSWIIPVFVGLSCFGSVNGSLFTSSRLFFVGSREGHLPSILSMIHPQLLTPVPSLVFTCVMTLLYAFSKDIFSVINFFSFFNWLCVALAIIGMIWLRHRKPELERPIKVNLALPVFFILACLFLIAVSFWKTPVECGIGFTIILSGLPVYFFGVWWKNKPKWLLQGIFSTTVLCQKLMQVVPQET
Sequence of Neurocan (Homo sapiens), O14594 (O14594 other isoform, or with tags, fused parts or gaps): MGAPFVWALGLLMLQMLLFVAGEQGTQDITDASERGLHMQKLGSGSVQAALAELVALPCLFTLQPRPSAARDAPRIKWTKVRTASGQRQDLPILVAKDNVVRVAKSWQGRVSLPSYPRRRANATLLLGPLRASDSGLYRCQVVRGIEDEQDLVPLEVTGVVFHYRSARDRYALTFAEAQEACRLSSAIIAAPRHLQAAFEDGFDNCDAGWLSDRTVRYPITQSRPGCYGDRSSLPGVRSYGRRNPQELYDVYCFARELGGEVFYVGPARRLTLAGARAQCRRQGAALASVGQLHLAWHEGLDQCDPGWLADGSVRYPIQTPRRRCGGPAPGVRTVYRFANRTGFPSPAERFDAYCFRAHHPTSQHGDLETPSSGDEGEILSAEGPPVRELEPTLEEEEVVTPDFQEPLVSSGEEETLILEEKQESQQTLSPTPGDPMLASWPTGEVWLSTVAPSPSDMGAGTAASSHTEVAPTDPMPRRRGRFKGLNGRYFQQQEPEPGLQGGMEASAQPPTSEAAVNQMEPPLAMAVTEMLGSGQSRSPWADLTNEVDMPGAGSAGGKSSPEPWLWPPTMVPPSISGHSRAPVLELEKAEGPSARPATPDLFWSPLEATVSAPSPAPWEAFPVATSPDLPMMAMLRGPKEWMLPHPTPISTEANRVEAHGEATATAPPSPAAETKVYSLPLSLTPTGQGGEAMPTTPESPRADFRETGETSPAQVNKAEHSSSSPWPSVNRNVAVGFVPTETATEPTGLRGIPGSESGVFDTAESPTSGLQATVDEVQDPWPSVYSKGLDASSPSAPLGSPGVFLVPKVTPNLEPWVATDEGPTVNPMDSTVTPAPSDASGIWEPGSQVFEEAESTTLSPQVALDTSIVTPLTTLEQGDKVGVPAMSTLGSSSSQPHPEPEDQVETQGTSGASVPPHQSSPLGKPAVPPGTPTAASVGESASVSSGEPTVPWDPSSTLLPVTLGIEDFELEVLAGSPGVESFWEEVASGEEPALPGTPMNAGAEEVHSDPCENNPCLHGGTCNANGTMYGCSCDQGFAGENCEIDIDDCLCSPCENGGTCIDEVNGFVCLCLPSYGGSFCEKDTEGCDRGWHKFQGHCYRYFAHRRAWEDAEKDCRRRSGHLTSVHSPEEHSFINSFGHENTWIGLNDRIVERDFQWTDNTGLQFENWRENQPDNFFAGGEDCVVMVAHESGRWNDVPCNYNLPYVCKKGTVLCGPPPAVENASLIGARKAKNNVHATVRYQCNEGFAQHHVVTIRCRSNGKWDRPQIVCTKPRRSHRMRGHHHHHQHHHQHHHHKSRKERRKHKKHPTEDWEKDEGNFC
Sequence of 6RG (Lolium perenne), B9U140 (B9U140 entry or part of it): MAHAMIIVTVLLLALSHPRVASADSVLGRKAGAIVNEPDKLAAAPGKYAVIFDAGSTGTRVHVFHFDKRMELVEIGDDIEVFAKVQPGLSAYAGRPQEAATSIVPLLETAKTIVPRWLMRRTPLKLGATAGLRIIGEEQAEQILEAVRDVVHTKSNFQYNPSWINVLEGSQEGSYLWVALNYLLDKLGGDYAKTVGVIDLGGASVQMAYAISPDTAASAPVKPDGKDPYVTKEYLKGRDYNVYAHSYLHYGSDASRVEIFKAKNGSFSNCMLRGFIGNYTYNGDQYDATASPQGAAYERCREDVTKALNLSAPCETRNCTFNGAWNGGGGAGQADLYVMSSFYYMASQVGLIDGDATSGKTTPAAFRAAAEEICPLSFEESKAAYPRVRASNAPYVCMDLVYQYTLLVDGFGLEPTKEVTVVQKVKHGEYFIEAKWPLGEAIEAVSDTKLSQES
Sequence of C3b (Homo sapiens), P01024 (P01024 23-667): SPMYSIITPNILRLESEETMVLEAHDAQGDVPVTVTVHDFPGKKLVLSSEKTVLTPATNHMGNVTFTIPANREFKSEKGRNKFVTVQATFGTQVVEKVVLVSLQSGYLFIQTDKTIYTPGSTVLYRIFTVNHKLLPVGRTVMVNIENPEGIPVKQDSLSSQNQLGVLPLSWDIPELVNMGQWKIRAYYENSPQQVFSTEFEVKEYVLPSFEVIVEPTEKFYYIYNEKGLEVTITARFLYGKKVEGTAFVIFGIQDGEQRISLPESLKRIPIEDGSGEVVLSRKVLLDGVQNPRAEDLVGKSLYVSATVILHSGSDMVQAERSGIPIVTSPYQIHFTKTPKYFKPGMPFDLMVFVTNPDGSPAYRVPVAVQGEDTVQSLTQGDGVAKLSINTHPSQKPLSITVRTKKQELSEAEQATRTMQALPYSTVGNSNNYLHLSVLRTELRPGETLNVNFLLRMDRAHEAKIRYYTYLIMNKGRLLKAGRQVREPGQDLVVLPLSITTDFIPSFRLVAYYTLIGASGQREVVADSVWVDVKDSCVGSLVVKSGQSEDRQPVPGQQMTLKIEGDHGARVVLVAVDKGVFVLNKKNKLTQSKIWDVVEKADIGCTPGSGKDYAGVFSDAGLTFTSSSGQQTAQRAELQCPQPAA
Sequence of PILRa (Mus musculus), Q2YSF3 (Q2YSF3 entry or part of it): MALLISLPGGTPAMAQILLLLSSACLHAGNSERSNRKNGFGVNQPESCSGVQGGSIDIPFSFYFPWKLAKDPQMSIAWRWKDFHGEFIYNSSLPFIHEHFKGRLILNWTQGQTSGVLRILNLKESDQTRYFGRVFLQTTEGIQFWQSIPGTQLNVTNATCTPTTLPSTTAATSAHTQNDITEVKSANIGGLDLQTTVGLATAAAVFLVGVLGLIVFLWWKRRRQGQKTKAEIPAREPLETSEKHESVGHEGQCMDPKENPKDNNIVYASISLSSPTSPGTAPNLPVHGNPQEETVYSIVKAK
Sequence of Aggrecan (Rattus norvegicus), NP_071526 (chain, as listed by the source): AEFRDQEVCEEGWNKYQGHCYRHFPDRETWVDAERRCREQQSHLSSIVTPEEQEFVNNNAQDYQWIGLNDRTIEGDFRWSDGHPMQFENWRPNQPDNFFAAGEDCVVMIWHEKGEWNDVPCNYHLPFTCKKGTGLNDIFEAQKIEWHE
Sequence of Regenerating Gene IV (Homo sapiens), Q9BYZ8 (Q9BYZ8 whole entry, looked up): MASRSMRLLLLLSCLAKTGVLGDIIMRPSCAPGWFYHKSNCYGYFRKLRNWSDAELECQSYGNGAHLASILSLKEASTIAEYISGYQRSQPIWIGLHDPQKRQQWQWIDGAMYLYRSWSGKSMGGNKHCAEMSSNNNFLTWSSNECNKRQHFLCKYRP
Sequence of CHT (Homo sapiens) (chain, as listed by the source): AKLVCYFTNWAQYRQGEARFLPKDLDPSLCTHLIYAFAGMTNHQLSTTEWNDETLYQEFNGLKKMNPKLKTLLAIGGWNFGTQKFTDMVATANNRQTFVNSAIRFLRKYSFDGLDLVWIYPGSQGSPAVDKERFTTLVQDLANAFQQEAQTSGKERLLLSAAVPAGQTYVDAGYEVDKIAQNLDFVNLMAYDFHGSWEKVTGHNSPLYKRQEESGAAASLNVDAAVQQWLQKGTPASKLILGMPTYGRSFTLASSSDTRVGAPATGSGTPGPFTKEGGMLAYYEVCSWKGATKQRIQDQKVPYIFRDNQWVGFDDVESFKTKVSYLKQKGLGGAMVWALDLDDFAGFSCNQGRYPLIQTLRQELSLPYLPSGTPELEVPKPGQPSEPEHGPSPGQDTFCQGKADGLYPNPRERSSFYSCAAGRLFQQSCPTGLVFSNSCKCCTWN
Sequence of Avaren (Actinomycete K97) (chain, as listed by the source): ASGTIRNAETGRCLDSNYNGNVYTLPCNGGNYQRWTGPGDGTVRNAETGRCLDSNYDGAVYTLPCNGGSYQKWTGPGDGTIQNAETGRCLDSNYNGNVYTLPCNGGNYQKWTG

HARE (Homo sapiens), Q8WWQ8: the “glycan array binding signal (z-score)” value in [1] worked out at 0.81.
For CHT (Homo sapiens), in [2] (mutation: D138V, E140I), the “glycan array binding signal (z-score)” value is -0.189.
In the case of MpAFP RI GFP (Marinomonas primoryensis), the “glycan array binding signal (z-score)” value in experiment [3] is -0.566.
C3b (Homo sapiens), P01024: the figures for the “glycan array binding signal (z-score)” value in [4] and in experiment [5] were -0.67 and 3.33, respectively.
Consider CHI3L1 (Homo sapiens), P36222, for which the “glycan array binding signal (z-score)” value in [6] was 0.48; in experiment [7], 1.01; in experiment [8] it was -0.073; in experiment [9], -0.129.
Consider Siglec-8 (Homo sapiens), Q9NYZ4, for which the “glycan array binding signal (z-score)” value is 0.06 in [1] (mutation: R125K), -0.055 in experiment [10] and -0.267 in experiment [11].
Regarding PILRb (Mus musculus), Q2YSF2, the figures for the “glycan array binding signal (z-score)” value in experiment [12], in experiment [13] and in experiment [14] were -0.074, 0.288 and 0.156, respectively.
As to Aggrecan (Rattus norvegicus), NP_071526, the “glycan array binding signal (z-score)” value in [15] is 0.017; in [16], 0.828.
wLAT-1A (Homo sapiens), Q01650: the “glycan array binding signal (z-score)” value was determined as 6.65 in experiment [3], 3.46 in experiment [17] and 1.87 in experiment [13].
Turning to Avaren (Actinomycete K97), the “glycan array binding signal (z-score)” value in experiment [7] was -0.14.
In the case of “Regenerating Gene IV (Homo sapiens), Q9BYZ8”, the “glycan array binding signal (z-score)” value in experiment [18] is 5.46.
For PILRa (Mus musculus), Q2YSF3, the results for the “glycan array binding signal (z-score)” value in experiment [8] and in experiment [5] were -0.233 and -0.169, respectively.
With 6RG (Lolium perenne), B9U140, the “glycan array binding signal (z-score)” value is 0.084 in [1], -0.395 in experiment [17] and -0.228 in experiment [2].
Regarding Neurocan (Homo sapiens), O14594, the “glycan array binding signal (z-score)” value in experiment [19] is 0.453; in [20], 10.5; in experiment [11], -0.326; in experiment [16], 4.73.
